Shown are actives, neighbours in structure and some others; about 0.9% of the full set was active somewhere.
SRC1 TRFRET art = flags TR-FRET format artefacts in PPARgamma SRC-1 recruitment agonist screen | TR-FRET detection artefact counter-screen, emission ratio; active compounds read high | TR-FRET ratio at 8 µM | actives 0.34% (n = 99,000); in the data active means TR-FRET ratio above about 2300
PPARg SRC1 recr = promotes SRC-1 coactivator recruitment by human PPARgamma | PPARgamma-SRC-1 coactivator recruitment biochemical assay | activation, % at 8 µM | actives 0.41% (n = 200,000) | AID 631 | P37231; in the data active means activation above about 19%;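 further: 0% = DMSO and 100% = reference agonist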
Target sequence (P37231 whole entry, looked up): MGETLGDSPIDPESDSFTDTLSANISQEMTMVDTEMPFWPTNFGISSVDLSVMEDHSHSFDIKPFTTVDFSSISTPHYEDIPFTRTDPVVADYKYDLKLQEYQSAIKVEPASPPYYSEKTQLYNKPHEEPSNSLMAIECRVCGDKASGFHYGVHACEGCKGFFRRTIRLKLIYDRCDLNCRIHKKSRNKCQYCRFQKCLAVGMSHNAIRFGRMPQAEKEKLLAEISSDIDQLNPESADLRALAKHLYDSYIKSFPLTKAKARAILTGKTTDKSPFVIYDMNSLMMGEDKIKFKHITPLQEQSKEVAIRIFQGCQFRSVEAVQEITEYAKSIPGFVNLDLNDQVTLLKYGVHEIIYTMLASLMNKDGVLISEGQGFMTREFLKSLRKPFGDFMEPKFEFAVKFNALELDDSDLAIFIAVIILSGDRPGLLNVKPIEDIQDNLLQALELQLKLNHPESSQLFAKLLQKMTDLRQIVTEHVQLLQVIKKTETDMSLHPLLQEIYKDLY
SRC3 TRFRET art = counter-screen for PPARgamma SRC-3 recruitment agonists: TR-FRET artefact. PPARgamma/SRC-3 format; active compounds read high. TR-FRET ratio at 8 µM. AID 1048. actives 0.39% (n = 99,000); in the data active means TR-FRET ratio above about 2000
PPARg SRC-3 ag = promotes SRC-3 coactivator recruitment by human PPARgamma; P37231; biochemical PPARgamma/SRC-3 coactivator recruitment assay; activation, % at 8 µM; actives 0.26% (n = 200,000); AID 731; in the data active means activation above about 23%;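 further: 0% = DMSO and 100% = reference agonist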
TR-FRET SRC-2 ct = counter-screen for PPARgamma SRC-2 recruitment agonists: TR-FRET artefact; actives 0.4% (n = 200,000); active compounds read high; TR-FRET ratio at 8 µM; in the data active means TR-FRET ratio above about 2000
PPARg SRC2 recr = promotes SRC-2 coactivator recruitment by human PPARgamma; PPARgamma LBD-SRC-2 recruitment, biochemical; activation, % at 8 µM; actives 0.34% (n = 200,000); AID 1032;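 further: 0% = vehicle and 100% = reference agonist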
PPARg SRC2 ag = human PPARgamma SRC-2 recruitment agonism, confirmation. shares compounds with PPARg SRC-3 ag. biochemical SRC-2 recruitment by PPARgamma. activation, % at 8 µM. actives 52% (n = 790). AID 1297;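 further: 0% = vehicle alone and 100% = reference agonist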
PPARg SRC1 ag = confirmation of agonists of SRC-1 recruitment by human PPARgamma | shares compounds with PPARg SRC-3 ag | PPARgamma–SRC-1 coactivator recruitment biochemical assay | activation, % at 8 µM | actives 43% (n = 790) | AID 1300; in the data active means activation above about 20%;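 further: 0% = vehicle wells and 100% = reference agonist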
PPARg SRC3 conf = confirmation of agonists of SRC-3 recruitment by human PPARgamma; activation, % at 8 µM; shares compounds with PPARg SRC-3 ag; actives 29% (n = 790); biochemical PPARgamma-SRC-3 coactivator recruitment, agonist mode; AID 1301; in the data active means activation above about 24%;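 further: 0% = vehicle wells and 100% = reference agonist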
* marks the source's active call; other numbers are inactive results. Unless noted, no stated cut-off is given here; in the data, active means activation above about 22%; inactive means the rest.

COc1ccc(-c2cc(=Nc3ccccc3)c3cc(C)ccc3o2)cc1 was read as SRC1 TRFRET art 2615*, PPARg SRC1 recr 15, SRC3 TRFRET art 1387, PPARg SRC-3 ag -6, TR-FRET SRC-2 ct 1332 and PPARg SRC2 recr 3.
COc1ccc(-c2cc(=NCCC(=O)O)c3cc(C)ccc3o2)cc1 was read as SRC1 TRFRET art 1700, PPARg SRC1 recr -2, SRC3 TRFRET art 1485, PPARg SRC-3 ag -5, TR-FRET SRC-2 ct 1337 and PPARg SRC2 recr -10.
Cn1c(=O)n(CC(=O)N2CCC3(CC2)OCCO3)c(=O)c2ccccc21 was read as SRC1 TRFRET art 1688, PPARg SRC1 recr -3, SRC3 TRFRET art 1562, PPARg SRC-3 ag -2, TR-FRET SRC-2 ct 1560 and PPARg SRC2 recr 4.
For Cc1c2ccncc2c(C)c2c1[nH]c1ccccc12 the results were SRC1 TRFRET art 2068, PPARg SRC1 recr 27*, SRC3 TRFRET art 1767, PPARg SRC-3 ag 6, TR-FRET SRC-2 ct 1611 and PPARg SRC2 recr 8.
For CCNC(=O)NNC(=O)C1CC(c2cccnc2)=NO1 (stereo unspecified) the results were SRC1 TRFRET art 1905, PPARg SRC1 recr -1, SRC3 TRFRET art 1657, PPARg SRC-3 ag 2, TR-FRET SRC-2 ct 1490 and PPARg SRC2 recr 0.
`COc1ccc(CCNCc2sccc2C)cc1OC` gave SRC1 TRFRET art 1825, PPARg SRC1 recr 1, SRC3 TRFRET art 1436, PPARg SRC-3 ag 0, TR-FRET SRC-2 ct 1538 and PPARg SRC2 recr -3.
Screening Cc1cccc(N=Cc2c(O)n(-c3ccccc3C)c(=O)[nH]c2=O)c1 returned PPARg SRC1 recr -2, PPARg SRC-3 ag -10, TR-FRET SRC-2 ct 1341 and PPARg SRC2 recr 0.
c1cncc(CNC2CCCC2)c1 was read as SRC1 TRFRET art 3393*, PPARg SRC1 recr 40*, SRC3 TRFRET art 1585, PPARg SRC-3 ag -1, TR-FRET SRC-2 ct 1583 and PPARg SRC2 recr 0.
Screening COC(=O)c1ccccc1-n1c(C)nc2ccccc2c1=O returned PPARg SRC1 recr -3, PPARg SRC-3 ag -14, TR-FRET SRC-2 ct 1341 and PPARg SRC2 recr -4.
`C=CCn1c(O)c(C=Nc2ccc(N(CC)CC)cc2)c(=O)[nH]c1=O` gave PPARg SRC1 recr 8, PPARg SRC-3 ag 26*, TR-FRET SRC-2 ct 1780, PPARg SRC2 recr 18, PPARg SRC2 ag 9, PPARg SRC1 ag 10 and PPARg SRC3 conf 8.
CCN1CCN(C(=O)Cc2c(C)n(C(=O)c3ccc(Cl)cc3)c3ccc(OC)cc23)CC1 was read as SRC1 TRFRET art 1889, PPARg SRC1 recr 6, SRC3 TRFRET art 1564, PPARg SRC-3 ag 2, TR-FRET SRC-2 ct 1751 and PPARg SRC2 recr 8.
Screening CN(C)c1ccc(/C=C/c2cc[n+](C)c3ccccc23)cc1 returned SRC1 TRFRET art 3265*, PPARg SRC1 recr 83*, SRC3 TRFRET art 2979*, PPARg SRC-3 ag 61*, TR-FRET SRC-2 ct 2947*, PPARg SRC2 recr 61*, PPARg SRC2 ag 65*, PPARg SRC1 ag 49* and PPARg SRC3 conf 43*.
